Compound activity as filed in PubChem.
A selection: hits, their analogues and other compounds. The true share with any hit is near 11%.
VACV Venus inh: vaccinia inhibition (Venus reporter); Vaccinia virus Venus reporter expression, fluorescence; Potency, µM (highest dose often 36.5 µM), usual class: inhibitors; 330,000 tested, 0.46% active; AID 720580; calls by dose curve; tested in A549 cells; also: nearly all actives have a fitted effect of over 30% in size
VACV mCherry inh: vaccinia inhibition (mCherry reporter) | Potency, µM (titrated, usually from 36.5 µM), usual class: inhibitors | AID 720579 | 310,000 tested, 0.63% active | Vaccinia virus mCherry reporter infection, fluorescence; calls by dose curve; tested in A549 cells; also: nearly all actives have a fitted effect of over 35% in size
NS1 function inh: blocks influenza NS1 protein function. Potency, µM (series often up to 46.1 µM). 270,000 tested, 0.4% active; calls by dose curve; also: actives are rising curves; nearly all actives have a fitted effect of over 50% in size
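Read-out: OD600 growth recovery of NS1-expressing budding yeast. Cells grown overnight at 30C in -URA glucose medium, washed, resuspended and diluted 1:100 in 2% galactose assay medium, pH 6.0. Same strain lacking NS1 served as positive control.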
Pf growth 48h: P. falciparum growth inhibition at 48 hours (one generation). Potency, µM (highest dose often 28.7 µM), most hits filed as inhibitors. 310,000 tested, 5.9% active. AID 504832. P. falciparum luciferase growth in erythrocytes, 48 h
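In quantitative HTS format, infected erythrocytes bearing luciferase-reporter parasites were treated for a single generation at 37 C. Luminescence after adding detection reagent served as the growth measure.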
HCV inh: inhibitors of hepatitis C virus infection | Huh7.5.1 HCVcc-Cre infection, luciferase reporter, 44 h | Potency, µM (series often up to 41.8 µM), hits mostly inhibitors | 340,000 tested, 3.4% active
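Whole-lifecycle infectious HCVcc-Cre system; cells 1,000/well, compound then virus (~0.5 moi) added 4 h after plating, 44 h culture. Luciferase read 15 sec following 15 min substrate incubation, room temp.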
Pf growth 96h: P. falciparum growth inhibition at 96 hours; P. falciparum luciferase reporter growth, 96 h; 320,000 tested, 6.9% active; AID 504834; Potency, µM (series often up to 28.7 µM), usual class: inhibitors
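Cell-based qHTS: luciferase-tagged P. falciparum in erythrocytes (2% hematocrit, 0.05% parasitemia final) incubated with compounds for 96 hours, 37 C, 5% CO2; luciferase detection reagent then added and luminescence measured.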
A number is an active result; – = inactive; ? = inconclusive; · = no result given; [ ] = dose if it differs, or a comment. Unless noted, calls follow the shape of the dose curve; as a rule, active = well fitted inhibition curve with a large enough effect; inconclusive = small, poorly fitted or top-dose-only effect, or another doubt; inactive = no such curve, though single readings can be large or run the other way.

SMILES | VACV Venus inh | VACV mCherry inh | NS1 function inh | Pf growth 48h | HCV inh | Pf growth 96h
CCOC(=O)c1c(-c2ccccc2)oc2ccc(OCC)cc12 | – | ? | – | – | ? | –
C#CCOc1ccc2c(c1)c(C(C)=O)c(C)n2Cc1ccccc1 | – | – | – | ? | ? | ?
COc1ccc(CNC(=O)c2ccc3c(=O)n(CCCN4CCCC4=O)c(=S)[nH]c3c2)cc1 | – | – | · | ? | – | 4.1µM
Cc1ncc(CNC(=O)N(CCCl)N=O)c(N)n1 | – | – | – | – | 2.8µM | –
Cc1noc2ncnc(Nc3ccc(F)cc3)c12 | – | – | · | · | · | ·
CCOc1cc2c(C#N)c(N3CCCCC3)nc(N)c2c(N)n1 | – | ? | – | · | – | ?
O=C(c1ccc(F)cc1)N1CCOCC1 | – | – | – | – | – | ?
CCc1ccc(NC(=O)Cn2c(=O)c3cccn3c3ccccc32)cc1 | ? | ? | – | – | – | ?
O=C(O)CC1=C(c2ccc(F)cc2)CCC1=O | – | – | – | – | – | 6.57µM
O=C(NC(c1ccccc1)C(Cl)Cl)c1ccccc1 (stereo not drawn) | – | – | – | – | – | 2.62µM
O=C(/C=C/c1ccc(F)cc1)Nc1cccc(S(=O)(=O)N2CCOCC2)c1 | – | – | · | · | 10µM | ·
Cn1c(=O)[nH]c(=O)c2c1nc1n2CCN1Cc1ccccc1 | · | · | – | – | ? | –
CCc1c(C)nc(N)nc1N1N=C1SC | · | · | – | · | – | ?
N#C/C(=C\c1cccs1)C(=O)N1CCOCC1 | – | – | – | – | – | –
CCC(C)NC(=O)c1c(N)n(CCCOC)c2nc3ccccc3nc12 (stereo not drawn) | · | · | – | ? | – | 2.33µM
COc1ccccc1Nc1ccc([N+](=O)[O-])cc1N | · | · | – | – | – | –
COc1cccc2c1C(CO)N1C(C#N)C3CC(C(=O)O)C(C1C2)N3C (stereo not drawn) | ? | ? | – | ? | 1.1µM | ?
COc1cc(C2c3cc4c(cc3CC3COC(=O)C32)OCO4)cc(OC)c1O (stereo not drawn) | ? | – | · | · | ? | ·
Cc1ccc(N(CC(=O)NCc2ccncc2)S(C)(=O)=O)cc1 | – | · | – | – | – | ?
C=CCNC(=O)c1c(N)n(Cc2ccco2)c2nc3ccccc3nc12 | – | – | – | – | – | –
CCN(CC)S(=O)(=O)c1cccc(C(=O)Nc2ccc(Cl)cn2)c1 | · | · | – | – | 3.55µM | –
COc1ccc(OC)c(-c2csc(NC(=O)COC(=O)C3(C)CC3(Cl)Cl)n2)c1 (stereo not drawn) | · | · | · | ? | 14µM | –
CCCN1CNc2c(c(=O)[nH]c(=S)n2CCc2ccc3c(c2)OCCO3)C1 | – | – | · | · | · | ·
COC(=O)c1[nH]c2cccc(OC)c2c1NC(=O)CCN1CCC(C)CC1 | – | – | – | – | – | 1.9µM
Oc1cccc2nc3ccccc3nc12 | – | – | – | ? | ? | 12µM
SMILES | VACV Venus inh | VACV mCherry inh | NS1 function inh | Pf growth 48h | HCV inh | Pf growth 96h
CCc1ccc2c(CN3CC=C(c4ccccc4)CC3)cc(=O)oc2c1 | – | – | – | ? | – | ?
CC1=Nc2ccccc2N=C(NC(=O)CN2CCN(c3ccccc3)CC2)C1c1ccccc1 (stereo not drawn) | – | – | – | 5.86µM | – | ?
COCCn1c(CN2CCN(C(c3ccccc3)c3ccccc3)CC2)nc2c1c(=O)n(C)c(=O)n2C | – | – | – | 2.6µM | ? | –
CCC(=O)c1ccc(OCC(O)Cn2c(C)nc3ccccc32)cc1 (stereo not drawn) | – | ? | – | – | ? | –
NC(=O)c1cccc2c1C(=O)N(C1CCCCC1)C2 | – | – | – | – | – | 9.3µM
COc1cccc(CNC(=O)CCC(=O)N2CC(C)Oc3ccccc32)c1OC (stereo not drawn) | – | – | – | – | – | 5.2µM
O=C(/C=C/c1ccc(S(=O)(=O)N2CCOCC2)cc1)NC(=S)NCCCn1ccnc1 | ? | – | · | ? | 22µM | ?
COc1ccc2cc(C#N)c(SCC(=O)N3CC(=O)Nc4ccccc43)nc2c1 | · | · | – | – | ? | –
O=[N+]([O-])c1ccc(Nc2c3ccccc3nc3ccccc23)cc1 | ? | ? | · | ? | – | –
CC(=O)n1cc(-c2ccncc2)c2ccccc21 | – | – | – | ? | 10µM | ?
CC(C)(O)CCc1c(-c2ccc(O)cc2O)oc2c3c(cc(O)c2c1=O)OC(C)(C)C=C3 | – | – | · | · | 12.6µM | ·
O=C(NCCc1ccccc1)c1cccc2c1C(=O)N(C1CCCCC1)C2 | – | – | – | ? | – | ?
CCN(CC)CCCNC(=O)c1cn(-c2cccc(OC)c2)c(=O)c2ccccc12 | – | – | – | – | – | –
COc1cc(NC(=O)c2cccc3c2C(=O)N(C2CCCCC2)C3)cc(OC)c1OC | –[7.34 µM] | –[7.34 µM] | – | 12µM | 6.3µM | ?
N#Cc1ccc(CSc2nnc(-c3cccs3)n2-c2ccccc2)cc1 | · | · | – | ? | 0.63µM | 17µM
COc1ccc(CN2Cc3cnnn3-c3ccccc3C2C#N)cc1 (stereo not drawn) | – | ? | · | · | 4µM | ·
